# Experimental data published in PubChem BioAssay AID504845 (National Center for Advancing Translational Sciences (NCATS), 2011).
# Where “and” joins values, the source holds several entries; their conditions need not be identical. Equal values may be shown once. The campaign covered roughly 390,000 compounds. About 150 (0.038%) were called active. Inconclusive results (about 3%) are left out. Calls follow the shape of the dose curve; as a rule, active = well fitted inhibition curve with a large enough effect; inconclusive = small, poorly fitted or top-dose-only effect; inactive = no such curve, though single readings can be large or run the other way. What follows is part of a selection rich in actives, with near analogues and random picks from the rest. A call without a number means that no potency is given here. The source holds several records for some structures; these can differ, active in one and inactive in another.
# Target: Regulator of G-protein signaling 4 (Homo sapiens) (UniProt P49798)
# Assay: Inhibitors of Regulator of G Protein Signaling (RGS) 4: qHTS; also: nearly all actives have a fitted effect of over 75% in size
# Settings: Transcreener GDP fluorescence polarization, RGS4-accelerated GTP hydrolysis; series mostly up to 56.9 µM
# Source text: G-protein-coupled receptors (GPCRs) are well-established targets for drug discovery and development. Members of the "regulator of G-protein signaling" (RGS)-protein superfamily have recently emerged as critical modulators of specific GPCR signaling pathways. […] Combining specific RGS domain inhibitors with existing GPCR agonists should potentiate cellular responses and could also increase the specificity of action of existing therapeutics. Small molecule modulators of RGS domain activity should also have clinical utility in inhibiting or potentiating the actions of endogenous GPCR agonists. In particular, the diversity of RGS proteins with highly localized and dynamically regulated distributions in the human brain makes this family of proteins attractive targets for pharmacotherapy of central nervous system (CNS) disorders such as Parkinson's disease, schizophrenia, and anxiety.
# This assay was used to screen the NIH Molecular Libraries Small Molecule Repository (MLSMR) in order to identify a small molecule that inhibits RGS4.
# NIH Chemical Genomics Center [NCGC]
# NIH Molecular Libraries Probe Centers Network [MLPCN]
# Assay Submitter (PI): David Siderovski, University of North Carolina Chapel Hill (School of Medicine)
# Two microliters of 500nM (2x working concentration) is dispensed into black medium-binding solid-bottom Kalypsys plates. Then with the Kalypsys pintool 23nl of control and compounds are transferred; the control compound is […] CCG-4986 (working concentration). […] An initial fluorescent polarization read (620 nm/688 nm) is performed on the Envision before the plate is incubated for 90 minutes at 30 deg C at a relative humidity of 80%. The plate is once more centrifuged at 1000 RPM for 15 seconds and another Envision fluorescent polarization (620 nm/688 nm) read is carried out.
# Potency is read from the fitted curve at half-maximal effect.
# Regulator of G-protein signaling 4 (Homo sapiens), sequence (P49798 whole entry, looked up): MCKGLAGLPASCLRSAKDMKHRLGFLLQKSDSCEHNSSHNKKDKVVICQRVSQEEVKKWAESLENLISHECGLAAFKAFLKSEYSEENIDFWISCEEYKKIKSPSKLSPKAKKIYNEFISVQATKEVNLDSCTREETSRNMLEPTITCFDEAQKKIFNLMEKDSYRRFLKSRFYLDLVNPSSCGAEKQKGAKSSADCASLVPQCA
row,SMILES,Potency
1,CCCN(C/C=C/I)C1CCc2ccc(O)cc2C1 (stereo not drawn),inactive
2,CC(=O)c1c(O)c(C)c(O)c(Cc2c(O)c3c(c(C(=O)/C=C/c4ccccc4)c2O)OC(C)(C)C=C3)c1O,inactive and 10.6 µM (active)
3,CC(=O)OC1C([N+]2(C)CCCCC2)C[C@H]2C3CC[C@H]4C[C@H](OC(C)=O)C([N+]5(C)CCCCC5)CC4(C)C3CCC12C (stereo partly drawn),inactive
